How the values were obtained:
[1] = system: Vero E6 infected with SARS-CoV-2; assay: morphology score (similarity to uninfected cells); higher = more like uninfected cells; settings: 24 h
[2] = system: Vero E6 infected with SARS-CoV-2; assay: SARS-CoV-2 infection rate relative to infected DMSO; higher = more infection, active = 60 or less; settings: 24 h

Structure (SMILES) | morphology score [1] | SARS-CoV-2 infection rate [2]
CCn1c(-c2nonc2N)nc2cnc(Oc3cccc(NC(=O)c4ccc(OCCN5CCOCC5)cc4)c3)cc21 (10 µM) | 0.306 | 97% (inactive)
COC(=O)C1=C(C#N)NC(C)=C(C(=O)OC(C)C)C1c1cccc([N+](=O)[O-])c1 (centres undefined) [nilvadipine] (10 µM) | -0.0761 | 106% (inactive)
CC[C@@H](C(N)=O)N1CCCC1=O [levetiracetam] (10 µM) | 0.0141 | 109% (inactive)
CSc1ccc(C(=O)c2[nH]c(=O)[nH]c2C)cc1 [enoximone] (10 µM) | 0.104 | 88.5% (inactive)
Brc1c(NC2=NCCN2)ccc2nccnc12 [brimonidine] (10 µM) | 0.0346 | 106% (inactive)
C[C@H]1N=C(N(C)C)N=C(N)N1 [imeglimin] (10 µM) | 0.0246 | 99% (inactive)
CC(=O)c1ccc2c(c1)N(CCCN1CCC(CCO)CC1)c1ccccc1S2 [piperacetazine] (10 µM) | 0.384 | 75% (inactive)
NNC(=O)CSc1nc2scc(-c3ccccc3)c2c(=O)n1-c1ccccc1 (10 µM) | -0.0192 | 99.5% (inactive)
COC(=O)N[C@H](C(=O)N1CCC[C@H]1C(=O)Nc1ccc([C@@H]2CC[C@@H](c3ccc(NC(=O)[C@@H]4CCCN4C(=O)[C@@H](NC(=O)OC)C(C)C)cc3)N2c2ccc(C(C)(C)C)cc2)cc1)C(C)C [ombitasvir] (10 µM) | 0.125 | 113% (inactive)
C=CCN1C[C@H](C)N([C@H](c2ccc(C(=O)N(CC)CC)cc2)c2cccc(O)c2)C[C@H]1C (10 µM) | 0.1 | 105% (inactive)
CCCCCCCCCCCCCCCC[N+](C)(C)C [cetrimonium] (0.833333 µM) | -0.199 | 114% (inactive)
O[C@@H]1[C@H](O)[C@@H](CCl)O[C@H]1n1cnc2c(NC3CC4CCC3C4)ncnc21 (mixture of isomers) [5'-chloro-5'-deoxy-ENBA-(+/-)] (10 µM) | 0.0934 | 104% (inactive)
CCOC(=O)Nc1cc2c(c(N)n1)N=C(c1ccccc1)[C@H](C)N2 [mivobulin] (10 µM) | -0.0939 | 112% (inactive)
NC(CO)(CO)CO [trometamol] (10 µM) | -0.0719 | 106% (inactive)
Cc1ccc(=O)n(-c2ccccc2)c1 [pirfenidone] (10 µM) | 0.289 | 83% (inactive)
NC(=O)C[S+]([O-])C(c1ccccc1)c1ccccc1 (centres undefined) (10 µM) | 0.113 | 106% (inactive)
CCCc1c(OCCCCc2nnn[nH]2)ccc(C(C)=O)c1O [tomelukast] (10 µM) | -0.0661 | 110% (inactive)
O=C(O)C1CSCN1 (centres undefined) [timonacic] (10 µM) | -0.0905 | 110% (inactive)
CNC[C@H](O)[C@@H](O)[C@H](O)[C@H](O)CO [meglumine] (10 µM) | -0.00131 | 104% (inactive)
CC(=O)C1=C(O)[C@@H]2[C@H]3c4c[nH]c5cccc(c45)C[C@H]3C(C)(C)N2C1=O [cyclopiazonic-acid] (0.833333 µM) | 0.361 | 76.5% (inactive)
Cc1c(-c2ccnn2C)cc(C(=O)NCc2ccc(S(C)(=O)=O)cn2)c(=O)n1-c1cccc(C(F)(F)F)c1 (10 µM) | 0.101 | 106% (inactive)
NCc1ccccc1CC(=O)N[C@@H]1C(=O)N2C(C(=O)O)=C(CSc3nnnn3CC(=O)O)CS[C@H]12 [ceforanide] (10 µM) | 0.13 | 100% (inactive)
CC(C)C(=O)OC[C@@]1(N=[N+]=[N-])O[C@@H](n2ccc(N)nc2=O)[C@H](OC(=O)C(C)C)[C@@H]1OC(=O)C(C)C [balapiravir] (10 µM) | 0.0882 | 88% (inactive)
Cc1ccnc2c1CCCC2C(N)=S (centres undefined) [isotiquimide] (10 µM) | 0.0559 | 113% (inactive)
CN1C(=O)C[C@@H](C(=O)N[C@@H](Cc2c[nH]cn2)C(=O)N2CCC[C@H]2C(N)=O)NC1=O [taltirelin] (10 µM) | 0.0707 | 87% (inactive)
CCCC(=O)O [sodium-butyrate] (10 µM) | 0.0558 | 110% (inactive)
NC(=O)c1nc(F)cnc1O [favipiravir] (10 µM) | 0.0924 | 104% (inactive)

Reference: the supplement of paper PMC13380429
